The record followed here is PubChem BioAssay (NCATS).

“And” between values parts separate entries of the source, which are not always exact repeats. Equal values may be shown once. Results filed as inconclusive are left out. A number with no mark means an inactive call. The source made the active and inactive calls. The call rests on the fitted dose curve; in most records, active means well fitted inhibition curve with a large enough effect; inconclusive means small, poorly fitted or top-dose-only effect; inactive means flat fitted curve, though single readings scatter.
On the % scale 0 is the no-effect control and ±100 the full control effect; potency means the concentration at half of the fitted maximal effect.

For this assay, the system named is HEK293. Briefly: Cytotoxic Profiling of Annotated Libraries Using Quantitative High-Throughput Screening (AID 1296008). Further: nearly all actives have a fitted effect of over 60% in size. To be noted: Five cell lines viability, CellTiter-Glo ATP luminescence, 48-72 h; max response: active compounds read low. From the text:
Cell-based phenotypic screening is a commonly used approach to discover biological pathways, novel drug targets, chemical probes and high-quality hit-to-lead molecules. Many hits identified from high-throughput screening campaign are ruled out through a series of follow-up potency, selectivity/specificity, and cytotoxicity assays. Prioritization of molecules with little or no cytotoxicity for a more in-depth downstream evaluation influence the future direction of projects, so cytotoxicity profiling of the screening libraries at early stage is essential for increasing the likelihood of candidate success. […] For the annotated library, we also examined the primary targets and mechanistic pathways regularly associated with cell death. To our knowledge, this is the first study to use high-throughput screening to profile large libraries for cytotoxicity assessment in both normal and cancer cell lines. In summary, the results generated here constitutes a valuable resource for the scientific community and provides insight on identifying cytotoxic compounds with particular mechanisms of action, and prioritizing compounds with suitable cytotoxicity profile for further evaluation.
A pintool (Kalypsys) was used to transfer 23 nL of compound solution to the 1536-well assay plates. After 48 or 72 hr incubation at 37 degree Celsius, 5% CO2 and 95% humidity, 2.5 uL of CellTiter-Glo (Promega) was dispensed into each well using a dispenser (Aspect Automation, St. Paul, MN) with solenoid valves (Lee Valves, Westbrook CT). Plates were left at room temperature for 10 min before imaging the ATP-coupled luminescence using a ViewLux microplate imager (PerkinElmer, Waltham, MA).
For orientation: In ATP-based viability assays light output follows the ATP content of the culture.
For `CN(C)[C@@H]1C(=O)C(C(N)=O)=C(O)[C@@]2(O)C(=O)C3=C(O)c4c(O)cccc4[C@@](C)(O)[C@H]3C[C@@H]12`, the max response is -12.7%.

Regarding `CC(C)(C)CC(C)(C)c1ccc(O)cc1`, the Potency is 19.3 µM (active).

`NCCc1cc(O)c(O)cc1O`: the outcome was inactive.

As to `CC1NCCOC1c1ccccc1` (stereo unspecified), the compound was called inactive.

Take `C[C@@H]1O[C@@H](O[C@H]2C[C@@H](O)[C@]3(CO)[C@H]4[C@H](O)C[C@]5(C)[C@@H](C6=CC(=O)OC6)CC[C@]5(O)[C@@H]4CC[C@]3(O)C2)[C@H](O)[C@H](O)[C@H]1O`: the Potency is 46.9 nM (active) and 94.4 nM (active) and 70.9 nM (active).

Consider `CCC(=O)C(CC(C)N(C)C)(c1ccccc1)c1ccccc1` (stereo unspecified), for which the Potency is 30.9 µM (active).

With `CC[C@@H](CO)NC(=O)[C@@H]1C=C2c3cccc4[nH]cc(c34)C[C@H]2N(C)C1`, the max response was -3.34%.

Regarding `Cn1c(CCCC(=O)O)nc2cc(N(CCCl)CCCl)ccc21`, the call was inactive and the max response was 1.54%.

With `N[C@@H]1C[C@H]1c1ccccc1`, the max response is -4.85%.

In the case of `O=C(O)C(=O)c1cn(Cc2ccccc2)c2ccc(-c3ccc(OC(F)(F)F)cc3)cc12`, the compound was classed as inactive and the max response is 3.18%.

With `CN1CCN(C(=O)O[C@H]2c3nccnc3C(=O)N2c2ccc(Cl)cn2)CC1`, the compound was called inactive and the max response is 3.04%.

Take `CNC(=O)c1ccc(N2C(=S)N(c3ccc(C#N)c(C(F)(F)F)c3)C(=O)C23CCC3)cc1F`: the max response is -7.61% and the compound was classed as inactive.

`CCCC(C)(COC(N)=O)COC(=O)NC(C)C` (stereo unspecified): the max response is 0.0303% and the call was inactive.

`CC(=O)[C@H]1CC[C@H]2[C@@H]3CC[C@H]4C[C@](C)(O)CC[C@]4(C)[C@H]3CC[C@]12C`: the call was inactive.

`COc1ccc2c(c1OC)CN1CCc3cc4c(cc3C1C2)OCO4` (stereo unspecified): the Potency is 9.44 µM (active) and 935 nM (active).

Regarding `COc1ccc(Cc2nccc3cc(OC)c(OC)cc23)cc1OC`, the Potency was 8.41 µM (active).

As to `Cc1ccc2c(c1)C1CN(C)CCC1N2` (stereo unspecified), the max response was 1.62%.

As to `N[C@@H](Cc1ccc(Oc2cc(I)c(O)c(I)c2)c(I)c1)C(=O)O`, the result was inactive.

As to `CCN(CC)CCOC(=O)C(O)(c1ccccc1)c1ccccc1`, the max response was 3.4%.

As for `O=c1oc2ccccc2c(O)c1C(CC(O)c1ccc(-c2ccc(Br)cc2)cc1)c1ccccc1` (stereo unspecified), the result was inactive.

`Oc1cc(Cl)ccc1Oc1ccc(Cl)cc1Cl`: the Potency was 22.1 µM (active).

As for `CC(C)CC(N(C)C)C1(c2ccc(Cl)cc2)CCC1` (stereo unspecified), the max response is 3.97% and -10.6%.

`NCC1(CC(=O)O)CCCCC1`: the compound was classed as inactive and the max response is 4.46%.

Consider `CCOC(=O)C1(c2ccccc2)CCN(CCC(C#N)(c2ccccc2)c2ccccc2)CC1`, for which the Potency was 7.5 µM (active).

As to `Clc1ccc(CCC(Cn2ccnc2)Sc2c(Cl)cccc2Cl)cc1` (stereo unspecified), the Potency is 26.4 µM (active).

For the compound `c1ccc2c(c1)OCC(C1=NCCN1)O2` (stereo unspecified), the Potency was 18.8 µM (active).

Regarding `CC(=O)Nc1cc([As](=O)(O)O)ccc1O`, the max response was 2.5%.

For the compound `C=CCN1CC[C@]23c4c5ccc(O)c4O[C@H]2C(=O)CC[C@@]3(O)[C@H]1C5`, the max response is -4.65%.

Take `Oc1ccccc1-c1ccccc1`: the call was inactive.

`CN(C)CCN(C)CCc1ccc(Cl)c(Cl)c1`: the max response is 0.598%.

With `COC[C@@H](NC(C)=O)C(=O)NCc1ccccc1`, the max response was -4.08%.

Turning to `C#CCOC(C(=O)OCCN(C)C)(c1ccccc1)c1ccccc1`, the max response was -8.54%.

As for `CC(C)=CC1C(C(=O)OCc2cccc(Oc3ccccc3)c2)C1(C)C` (stereo unspecified), the outcome was inactive.

For the compound `Cc1cccc(C)c1NC(=O)CN1CCCC1=O`, the compound was classed as inactive and the max response was 2.15%.
